Laboratory results as given in PubChem BioAssay AID1159580 (chemical genetic matrix, 2015).
Several values for one entry are separate records, joined by “and”; a condition that tells them apart may be missing. Equal values may be shown once. Out of some 5,500 compounds screened, about 2,000 (36%) were called active. About 18% were inconclusive and are not listed. Cut-off read from the data, not from the text of the source: active = normalized growth mostly below about 0.91 (no sharp cut-off); inconclusive = no clear call, values can overlap the other calls; inactive = mostly above about 0.92. Some of the results follow.

Experiment: chemical genetic growth profiling, strain panel (AID 1159580);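 note: tested at 20 µM; growth read once vehicle control cultures reached saturation at 30 °C; 1 = growth at the plate median or of vehicle wells; lower values mean less growth of the strain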
Conditions: S. cerevisiae deletion strains, growth OD

Measured: normalized growth

Cc1ccc(/C(=C\CN2CCCC2)c2ccccn2)cc1
inactive: locus YAL013W, strain DEP1, hits give low values 1.01 | locus YAL021C, strain ccr4, hits give low values 0.99 | locus YAL026C, strain drs2, hits give low values 0.992 | locus YAL030W, strain snc1, hits give low values 1.03 | locus YAL040C, strain CLN3, hits give low values 1.02 | locus YBL061C, strain skt5, hits give low values 1.02 | locus YBR009C, strain hhf1, hits give low values 0.971 | locus YBR021W, strain FUR4, hits give low values 1 | locus YBR023C, strain chs3, hits give low values 1.01 | locus YBR171W, strain sec66, hits give low values 1.02 | locus YBR229C, strain ROT2, hits give low values 1.01 | locus YBR231C, strain swc5, hits give low values 1.04 | locus YBR279W, strain paf1, hits give low values 0.991 | locus YCL011C, strain gbp2, hits give low values 0.99 | locus YCL016C, strain dcc1, hits give low values 0.975 | locus YCL029C, strain bik1, hits give low values 1 | locus YCL061C, strain MRC1 (second series), hits give low values 0.99 | locus YCL061C, strain MRC1, hits give low values 1.02 | locus YCL069W, strain vba3, hits give low values 1.01 | locus YCR088W, strain abp1, hits give low values 1.02 | locus YDL005C, strain med2, hits give low values 1.01 | locus YDL035C, strain GPR1, hits give low values 1.02 | locus YDL040C, strain nat1, hits give low values 1.01 | locus YDL074C, strain BRE1, hits give low values 1.01 | locus YDL101C, strain DUN1, hits give low values 1.01 | locus YDL134C, strain PPH21, hits give low values 1.01 | locus YDL185W, strain tfp1, hits give low values 1.01 | locus YDL192W, strain arf1, hits give low values 1 | locus YDR001C, strain nth1, hits give low values 1 | locus YDR069C, strain doa4, hits give low values 1.02 | locus YDR101C, strain arx1, hits give low values 0.997 | locus YDR137W, strain rgp1, hits give low values 0.993 | locus YDR150W, strain NUM1, hits give low values 1.02 | locus YDR159W, strain sac3, hits give low values 0.933 | locus YDR162C, strain NBP2, hits give low values 1.01 | locus YDR195W, strain ref2 0.993 | locus YDR297W, strain sur2, hits give low values 1.02 | locus YDR318W, strain mcm21, hits give low values 0.995 | locus YDR334W, strain swr1, hits give low values 0.991 | locus YDR335W, strain msn5, hits give low values 1.01 | locus YDR363W, strain ESC2, hits give low values 0.965 | locus YDR388W, hits give low values 0.998 | locus YDR392W, strain spt3, hits give low values 0.927 | locus YDR502C, strain sam2, hits give low values 0.995 | locus YEL003W, strain gim4, hits give low values 1.04 | locus YEL037C, strain rad23, hits give low values 1.01 | locus YEL061C, strain CIN8 (second series), hits give low values 1.01 | locus YEL061C, strain CIN8, hits give low values 1.01 | locus YER002W, strain NOP16, hits give low values 1 | locus YER015W, strain faa2, hits give low values 1.01 | locus YER016W, strain bim1, hits give low values 0.995 | locus YER110C, hits give low values 0.995 | locus YER111C, strain swi4, hits give low values 1 | locus YER155C, strain BEM2 (second series), hits give low values 1.05 | locus YER155C, strain BEM2, hits give low values 1 | locus YER167W, strain BCK2, hits give low values 1.01 | locus YFR010W, strain ubp6, hits give low values 1.01 | locus YGL078C, strain dbp3, hits give low values 0.993 | locus YGL086W, strain mad1, hits give low values 0.996 | locus YGL167C, strain pmr1, hits give low values 1.01 | locus YGL173C, strain kem1, hits give low values 1.04 | locus YGL227W, strain vid30, hits give low values 1.01 | locus YGL240W, strain doc1, hits give low values 1.03 | locus YGL248W, strain PDE1, hits give low values 1 | locus YGL253W, strain hxk2, hits give low values 0.98 | locus YGR078C, strain PAC10, hits give low values 1.01 and 0.984 | locus YGR135W, strain pre9, hits give low values 0.997 | locus YGR229C, strain SMI1, hits give low values 1.01 and 0.973 | locus YGR252W, strain gcn5, hits give low values 0.98 | locus YHR013C, strain ard1, hits give low values 0.999 | locus YHR027C, strain rpn1, hits give low values 1.01 | locus YHR030C, strain SLT2, hits give low values 1.02 and 0.995 | locus YHR079C, strain IRE1 (second series), hits give low values 0.998 | locus YHR079C, strain IRE1, hits give low values 1.02 | locus YHR094C, strain hxt1, hits give low values 0.999 | locus YHR129C, strain ARP1, hits give low values 1.01 | locus YHR142W, strain chs7, hits give low values 1.01 | locus YHR200W, strain rpn10, hits give low values 1 | locus YIL066C, strain RNR3, hits give low values 1.02 | locus YIL073C, strain SPO22, hits give low values 1.01 | locus YIL125W, strain kgd1, hits give low values 1 | locus YIR030C, strain dcg1, hits give low values 0.995 | locus YJL092W, strain hpr5, hits give low values 1.02 | locus YJL095W, strain BCK1 (second series), hits give low values 1.03 | locus YJL095W, strain BCK1, hits give low values 0.997 and 1.01 | locus YJL115W, strain asf1, hits give low values 1 | locus YJL129C, strain trk1, hits give low values 1.03 | locus YJL134W, strain LCB3, hits give low values 1.01 | locus YJL154C, strain vps35, hits give low values 1.01 | locus YJL164C, strain tpk1, hits give low values 0.979 | locus YJL166W, strain qcr8, hits give low values 1.04 | locus YJL168C, strain set2, hits give low values 1 | locus YJL187C, strain SWE1 (second series), hits give low values 1.02 | locus YJL187C, strain SWE1, hits give low values 1.02 | locus YJR043C, strain POL32, hits give low values 0.991 | locus YJR066W, strain TOR1, hits give low values 0.955
